Measured values: PubChem BioAssay (Tox21)
Inconclusive results are not listed. Activity calls are given as the source filed them. Unless noted, calls come from the whole dose curve; as a rule, active = well fitted curve in the direction sought with a large enough effect in the repeat runs; inconclusive = weak or mixed curves; inactive = no such curve, though single readings can be large; an effect the other way counts as inactive or inconclusive. Positions of bridges follow the written chain, without caps; N, C: chain ends. Non-standard residues stand in square brackets, D forms with d. Residues, ends and D or L forms follow the SMILES beside them. hArg = N=C(N)NCCCC[C@H](N)C(=O)O; Mpa = O=C(O)CCS

Assays:
[1] = target: Nuclear receptor subfamily 1 group I member 3 (Homo sapiens) (UniProt Q14994); assay: qHTS assay to identify small molecule agonists of the constitutive androstane receptor (CAR) signaling pathway (AID 1224839); note: nearly all actives have a fitted effect of over 15% in size; note: potency is the fitted concentration of half-maximal effect;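 for activation: HepG2 cells stably carrying human CAR and a CYP2B6 luciferase reporter; series mostly up to about 92 µM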
Chain of Nuclear receptor subfamily 1 group I member 3 (Homo sapiens) (Q14994 whole entry, looked up): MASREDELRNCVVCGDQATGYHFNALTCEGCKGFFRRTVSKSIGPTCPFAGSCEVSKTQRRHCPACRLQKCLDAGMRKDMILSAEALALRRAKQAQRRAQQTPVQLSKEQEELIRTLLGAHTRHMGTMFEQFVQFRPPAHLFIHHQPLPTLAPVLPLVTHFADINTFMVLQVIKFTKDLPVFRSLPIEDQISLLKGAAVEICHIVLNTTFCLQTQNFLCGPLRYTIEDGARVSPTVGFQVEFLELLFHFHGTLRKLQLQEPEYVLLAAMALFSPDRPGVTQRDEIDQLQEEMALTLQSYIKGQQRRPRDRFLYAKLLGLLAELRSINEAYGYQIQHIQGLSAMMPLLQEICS
Procedure, shortened: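 HepG2 cells stably co-transfected with hCAR and a CYP2B6-2.2kb luciferase reporter; compounds at 15 concentrations with 0.75 uM PK11195 present. After 24 hr at 37 C, luciferase read by ONE-Glo luminescence.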

[2] = qHTS assay to identify small molecule antagonists of the estrogen related receptor signaling pathway with the pleiotropic PPARgamma coactivator (PGC) from Tox21 10K library - cell viability counter screen (AID 1224840; active = well fitted cell-killing curve with a large enough effect in the repeat runs, not every such curve was filed as active; note: nearly all actives have a fitted effect of over 40% in size)
Procedure, shortened: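 PGC/ERR cells were seeded at 2,000 cells/well and left 6 hours at 37 C/5% CO2 before pin-tool addition of compounds in DMSO. After 17.5 hours at 37 C, CellTiter-Fluor was added and fluorescence read 30 minutes later.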

[3] = target: Thyrotropin receptor (Homo sapiens) (UniProt P16473); assay: qHTS assay to identify small molecule agonists of the thyroid stimulating hormone receptor (TSHR) signaling pathway (AID 1224843; calls by dose curve; note: nearly all actives have a fitted effect of over 45% in size)
Chain of Thyrotropin receptor (Homo sapiens) (P16473 whole entry, looked up): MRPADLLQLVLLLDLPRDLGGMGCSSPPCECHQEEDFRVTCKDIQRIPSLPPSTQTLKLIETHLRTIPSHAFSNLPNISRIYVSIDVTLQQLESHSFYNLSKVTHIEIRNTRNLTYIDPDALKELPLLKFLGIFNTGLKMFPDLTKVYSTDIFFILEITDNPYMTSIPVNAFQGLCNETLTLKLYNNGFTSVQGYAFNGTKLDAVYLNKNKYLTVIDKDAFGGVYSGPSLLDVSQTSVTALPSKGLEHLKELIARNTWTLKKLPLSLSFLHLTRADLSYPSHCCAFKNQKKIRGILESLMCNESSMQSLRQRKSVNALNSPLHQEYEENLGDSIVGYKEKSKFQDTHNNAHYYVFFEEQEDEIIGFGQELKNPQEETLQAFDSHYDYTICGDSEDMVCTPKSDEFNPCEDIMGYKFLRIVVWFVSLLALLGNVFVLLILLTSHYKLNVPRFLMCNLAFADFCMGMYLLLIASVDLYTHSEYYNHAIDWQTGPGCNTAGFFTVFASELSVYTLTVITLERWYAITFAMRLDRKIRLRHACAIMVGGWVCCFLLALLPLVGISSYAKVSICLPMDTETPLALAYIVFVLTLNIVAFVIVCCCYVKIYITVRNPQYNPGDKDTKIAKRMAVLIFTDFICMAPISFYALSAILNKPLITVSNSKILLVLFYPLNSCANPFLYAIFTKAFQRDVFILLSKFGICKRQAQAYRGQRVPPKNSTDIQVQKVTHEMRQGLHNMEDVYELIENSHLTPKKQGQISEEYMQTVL
Procedure, shortened: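 Cell line HEK293 with TSHR; density 800/well. Exposure 30 min RT. Readout HTRF cAMP (cAMP-d2/anti-cAMP-cryptate), 1 h RT before reading.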

[4] = qHTS assay to identify small molecule agonists of the hypoxia (HIF-1) signaling pathway - cell viability counter screen (AID 1224844; calls by dose curve; note: nearly all actives have a fitted effect of over 50% in size)
Procedure, shortened: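 HRE-bla ME-180 cells in medium with 0.5% dialyzed FBS were preincubated 5 hrs at 37C, exposed to compounds for 17 hrs, then viability was read as CellTiter-Glo luminescence after 30 min at room temperature, in the reporter wells.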

[5] = qHTS assay to identify small molecule agonists of the hypoxia (HIF-1) signaling pathway (AID 1224846; active = well fitted activation curve with a large enough effect in the signal ratio in the repeat runs, not every such curve was filed as active; the % refers to the signal ratio)
Procedure, shortened: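 HRE-bla ME-180 cells (beta-lactamase reporter under hypoxia response element) were plated at 2,000 cells/well in medium with 0.5% dialyzed FBS, rested 5 hrs, then given compounds in DMSO for 17 hrs at 37C, 5% CO2. Reporter induction was read with CCF4-AM FRET substrate.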

[6] = qHTS assay to identify small molecule agonists of H2AX - cell viability counter screen (AID 1224847; calls by dose curve; note: top concentration of the series differs between compounds; nearly all actives have a fitted effect of over 30% in size)
Procedure, shortened: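 CHO-K1 cells plated overnight at 37C, then exposed 3 h at 37C to compounds at 15 concentrations (0.76% DMSO final). Viability by CellTiter-Glo luminescence after 30 min at room temperature.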

[7] = qHTS RealTime-Glo MT Cell Viability Assay in HepG2 cells - 24 hour (AID 1224867); note: nearly all actives have a fitted effect of over 50% in size
Procedure, shortened: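 HepG2 cells (600/well) were dispensed with RealTime-Glo reagents, incubated 5 h at 37 °C, then treated with compounds in DMSO for up to 40 h. Nonlytic NanoLuc luminescence reflecting viable cells was read at each stated time point.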

[8] = qHTS RealTime-Glo MT Cell Viability Assay in HEK293 cells - 32 hour (AID 1224868); note: top concentration of the series differs between compounds; nearly all actives have a fitted effect of over 50% in size
Procedure, shortened: (§1)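 HEK293 cells seeded with NanoLuc/prosubstrate reagent, rested 5 h at 37 C, then dosed and kept at 37 C up to 40 h. Nonlytic real-time luminescence from viable cells read at 0, 8, 16, 24, 32 and 40 h.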

[9] = A CellTox Green Cytotoxicity Assay to monitor cytotoxicity in HEK293 cells - 0 hour (AID 1224869); note: nearly all actives have a fitted effect of over 50% in size
Procedure, shortened: (§2)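 HEK293 cells premixed with CellTox Green dye were seeded at 600 cells/well and left 5 h at 37 C/5% CO2 before pin transfer of 23 nL compound in DMSO. Fluorescence from dye bound to dead-cell DNA was read during 40 h treatment.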

[10] = qHTS RealTime-Glo MT Cell Viability Assay in HepG2 cells - 40 hour (AID 1224870); note: nearly all actives have a fitted effect of over 50% in size
Procedure, shortened: (§3)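 HepG2 cells mixed with RealTime-Glo MT reagents (NanoLuc plus cell-permeant prosubstrate) were seeded at 600 cells/well, incubated 5 h at 37 C/5% CO2, then pinned with compounds in DMSO; nonlytic luminescence tracked viability during 40 h treatment.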

[11] = A CellTox Green Cytotoxicity Assay to monitor cytotoxicity in HEK293 cells - 40 hour (AID 1224871); note: nearly all actives have a fitted effect of over 45% in size
Procedure, shortened: as §2

[12] = qHTS RealTime-Glo MT Cell Viability Assay in HEK293 cells - 16 hour (AID 1224872)
Procedure, shortened: as §1

[13] = qHTS RealTime-Glo MT Cell Viability Assay in HepG2 cells - 8 hour (AID 1224873); note: nearly all actives have a fitted effect of over 55% in size
Procedure, shortened: as §3

[14] = qHTS RealTime-Glo MT Cell Viability Assay in HEK293 cells - 40 hour (AID 1224874); settings: RealTime-Glo luminescence; max response: hits give low values; note: nearly all actives have a fitted effect of over 50% in size
Procedure, shortened: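 HEK293 cells mixed with RealTime-Glo reagents (NanoLuc plus cell-permeant prosubstrate) at 600 cells/well, preincubated 5 h at 37 C/5% CO2, then given 23 nL compound in DMSO. Nonlytic luminescence from viable cells was read at 0, 8, 16, 24, 32 and 40 h.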

[15] = A CellTox Green Cytotoxicity Assay to monitor cytotoxicity in HEK293 cells - 24 hour (AID 1224875); note: series mostly up to about 77 µM; nearly all actives have a fitted effect of over 45% in size
Procedure, shortened: as §2

[16] = qHTS assay to identify small molecule agonists of H2AX (AID 1224845; active = well fitted activation curve with a large enough effect in the signal ratio in the repeat runs, not every such curve was filed as active; the % refers to the signal ratio)
Procedure, shortened: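 Wild-type CHO-K1 cells plated overnight, then exposed 3 hr at 37C to compounds at 15 concentrations (0.76% DMSO). Lysed, then HTRF anti-pH2AX(S139)-cryptate/anti-H2AX-d2 detection after 24 hr at room temperature; emissions 665 and 620 nm.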
% is set by controls: 0 for no effect and ±100 for the full control effect.

O=S(=O)(O)c1ccc2c(N=Nc3ccc(S(=O)(=O)O)c4ccccc34)c(O)c(S(=O)(=O)O)cc2c1
inactive: activation [1] 0.066% [at 8.39 µM] | viability change, negative = cytotoxic [2] -10.3% [at 8.39 µM] | activation [3] 3.55% [at 8.39 µM] | activity change, negative = cytotoxicity [4] -2.23% [at 6.97 µM] | activation [5] -0.322% [at 7.01 µM] | activity change, negative = cytotoxicity [6] -5.59% [at 14 µM] | activity change, negative = cytotoxicity [7] -1.89% [at 6.97 µM] | activity change, negative = cytotoxic [8] 7.73% [at 6.97 µM] | cytotoxicity [9] 3.08% [at 6.97 µM] | activity change, negative = cytotoxic [10] -7.38% [at 6.97 µM] | cytotoxicity increase [11] 7.83% [at 6.97 µM] | activity change, negative = cytotoxicity [12] 5.03% [at 6.97 µM] | viability change, negative = cytotoxic [13] 0.329% [at 6.97 µM] | max response [14] 4.14%

NC(=O)[C@@H]1CSSCCC(=O)N[C@@H](CCCCN=C(N)N)C(=O)NCC(=O)N[C@@H](CC(=O)O)C(=O)N[C@@H](Cc2c[nH]c3ccccc23)C(=O)N2CCC[C@H]2C(=O)N1 ([Mpa][hArg]GDWPC-NH2; disulfide 1-7)
inactive: Potency [1] | outcome [2] | outcome [3] | outcome [4] | outcome [5] | outcome [6] | outcome [7] | Potency [8] | Potency [9] | outcome [10] | Potency [11] | Potency [12] | outcome [13] | max response [14] 0% | Potency [15]

CC1(C)[C@H]2CC[C@](C)(C2)[C@H]1O
inactive: Potency [1] | outcome [2] | outcome [4] | outcome [16] | outcome [5] | outcome [6] | outcome [7] | Potency [8] | Potency [9] | outcome [10] | Potency [11] | Potency [12] | outcome [13] | max response [14] -1.99% | Potency [15]

CC1=C(C(=O)O)N2C(=O)[C@@H](NC(=O)[C@H](N)C3=CCC=CC3)[C@H]2SC1
inactive: Potency [1] | outcome [2] | outcome [3] | outcome [4] | outcome [16] | outcome [6] | outcome [7] | Potency [8] | Potency [9] | Potency [11] | Potency [12] | outcome [13] | max response [14] 0.914% | Potency [15]

OCCN1CCOCC1
inactive: Potency [1] | outcome [2] | outcome [3] | outcome [4] | outcome [16] | outcome [5] | outcome [7] | Potency [9] | Potency [11] | Potency [12] | outcome [13] | max response [14] 2.9%

CCn1cc(C(=O)O)c(=O)c2cnc(N3CCCC3)nc21
inactive: activation [1] -0.437% [at 8.39 µM] | viability change, negative = cytotoxic [2] 1.85% [at 8.39 µM] | activation [3] -1.79% [at 8.39 µM] | activity change, negative = cytotoxicity [4] 0.904% [at 6.97 µM] | activation (H2AX phosphorylation) [16] 0.23% [at 14 µM] | activity change, negative = cytotoxicity [6] -5.46% [at 14 µM] | activity change, negative = cytotoxicity [7] 0.974% [at 6.97 µM] | activity change, negative = cytotoxic [8] 10% [at 6.97 µM] | cytotoxicity [9] 1.5% [at 6.97 µM] | cytotoxicity increase [11] 3.57% [at 6.97 µM] | viability change, negative = cytotoxic [13] 5.81% [at 6.97 µM] | max response [14] 10.4% | activity change [15] 4.09% [at 6.97 µM, hits give high values]

Cc1c(Cl)cccc1Cl
inactive: Potency [1] | outcome [2] | outcome [4] | outcome [16] | outcome [5] | outcome [6] | outcome [7] | Potency [8] | Potency [9] | outcome [10] | Potency [11] | Potency [12] | outcome [13] | max response [14] -1.25% | Potency [15]

CCCCCCCCCCCCCCCCCC#N
inactive: Potency [1] | outcome [2] | outcome [3] | outcome [16] | outcome [5] | outcome [6] | outcome [7] | Potency [8] | Potency [9] | Potency [11] | Potency [12] | outcome [13] | max response [14] -5.42% | Potency [15]

Cc1ccc2c(c1)C(=O)c1ccccc1C2=O
inactive: outcome [2] | outcome [3] | outcome [4] | outcome [5] | outcome [6] | outcome [7] | Potency [8] | Potency [9] | outcome [10] | Potency [11] | Potency [12] | max response [14] 5.01% | Potency [15]
active: Potency [1] 27.2 µM
